{"source": "the supplement of paper PMC6135742", "note": "Structures can show the parent of a compound that is named as a salt. ± gives the standard deviation of the averaged measurements. The full ranking holds about 2,600 compounds; the median of “MBP+ mature oligodendrocyte number relative to DMSO vehicle control” is about -0.34, and the highest 2% start at about 13. The list comes from a sample in which the highest values are over-represented; it also holds similar structures and randomly drawn compounds.", "data": [{"system": "jimpy (Plp1 jimpy) mouse iPSC-derived oligodendrocyte progenitor cells", "assay": "MBP+ mature oligodendrocyte number relative to DMSO vehicle control (SDs above negative control mean); higher = more surviving jimpy oligodendrocytes (rescue)", "conditions": "10 µM; 3 days", "method": "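Primary phenotypic screen of >3,000 bioactive compounds (Selleck L1700 and Sigma LO1280 libraries) at a single dose of 10 µM. Compounds were added to jimpy (Plp1 mutant) mouse iPSC-derived OPCs at the start of thyroid hormone-induced oligodendrocyte differentiation, one well per compound in 384-well plates. After 3 days cells were stained for MBP, Sox10 and DAPI and imaged with an Operetta system. MBP+ oligodendrocyte number and total cell number were expressed as the number of SDs above the mean of the DMSO negative control on the same plate (n=16 control wells per plate). Hits were defined as >=4 SD for oligodendrocytes and >=2 SD for total cells.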", "values": [{"smiles": "CCN(CC)CCNC(=O)c1ccc(NS(C)(=O)=O)cc1", "note": "[Sematilide monohydrochloride monohydrate]", "MBP+ mature oligodendrocyte number": -0.439}, {"smiles": "O=C(NCc1ccccc1)c1csc(Nc2ccncn2)n1", "note": "[Thiazovivin]", "MBP+ mature oligodendrocyte number": -3.47}, {"smiles": "CCCCNc1ncc(-c2ccc(CN3CCOCC3)cn2)c(NC2CCC(O)CC2)n1", "note": "(centres undefined)", "MBP+ mature oligodendrocyte number": -4.15}, {"smiles": "O=C1c2ccccc2C(=O)c2c(NCCc3ccc(O)cc3)ccc(NCCc3ccc(O)cc3)c21", "MBP+ mature oligodendrocyte number": -4.41}, {"smiles": "Cc1ccc(C(=O)Cn2c3c(sc2=N)CCCC3)cc1", "note": "[Pifithrin-? (PFT?)]", "MBP+ mature oligodendrocyte number": 17}, {"smiles": "Cc1ccc(C(=O)C(C)CN2CCCCC2)cc1", "note": "(centres undefined) [Tolperisone HCl]", "MBP+ mature oligodendrocyte number": 5.05}, {"smiles": "S=c1[nH]c(-c2ccccc2)cn1-c1ccccc1", "MBP+ mature oligodendrocyte number": 2.54}, {"smiles": "CN(C)c1ccc(/C=C2/C(=O)Nc3ccccc32)cc1", "MBP+ mature oligodendrocyte number": 0.789}, {"smiles": "O=c1cc(-c2ccccc2)oc2cc(O)cc(O)c12", "note": "[Chrysin]", "MBP+ mature oligodendrocyte number": 4.59}, {"smiles": "COc1cc(N)c(Cl)cc1C(=O)OCCN1CCCCC1", "MBP+ mature oligodendrocyte number": -3.81}, {"smiles": "CCOc1cc(N)c(Cl)cc1C(=O)NCC1CN(Cc2ccc(F)cc2)CCO1", "note": "(centres undefined) [Mosapride Citrate]", "MBP+ mature oligodendrocyte number": 23}, {"smiles": "CCN(CC)CCNC(=O)c1cc(Cl)c(N)cc1OC", "note": "[Metoclopramide hydrochloride]", "MBP+ mature oligodendrocyte number": 0.304}, {"smiles": "C[C@H]1O[C@@H](Oc2c(-c3cc(O)c(O)c(O)c3)oc3cc(O)cc(O)c3c2=O)[C@@H](O)[C@@H](O)[C@@H]1O", "note": "[Myricitrin]", "MBP+ mature oligodendrocyte number": 0.507}, {"smiles": "Nc1ccc(-c2ccc3ccccc3n2)cc1", "note": "[BF-170 hydrochloride]", "MBP+ mature oligodendrocyte number": 0.146}, {"smiles": "O=C(/C=C/c1ccc(O)c(O)c1)c1ccc(O)cc1O", "note": "[Butein]", "MBP+ mature oligodendrocyte number": -4.58}, {"smiles": "CCCCOc1ccc(OCCCN2CCOCC2)cc1", "note": "[Pramoxine HCl]", "MBP+ mature oligodendrocyte number": 14.3}, {"smiles": "O=C(Cc1ccc(-c2ccc(OCCN3CCOCC3)cc2)cn1)NCc1ccccc1", "MBP+ mature oligodendrocyte number": -5.77}, {"smiles": "CCCCOc1ccc(C(=O)CCN2CCCCC2)cc1", "note": "[Dyclonine HCl]", "MBP+ mature oligodendrocyte number": -1.91}, {"smiles": "CC[C@@H]1C(=O)N(C)c2cnc(Nc3ccc(C(=O)N[C@H]4CC[C@H](N5CCN(CC6CC6)CC5)CC4)cc3OC)nc2N1C(C)C", "note": "[Volasertib (BI 6727)]", "MBP+ mature oligodendrocyte number": "< -4.81"}, {"smiles": "Cc1c(OCC(F)(F)F)ccnc1C[S@@+]([O-])c1nc2ccccc2[nH]1", "note": "[Dexlansoprazole]", "MBP+ mature oligodendrocyte number": 17.2}, {"smiles": "Cc1c(OCC(F)(F)F)ccnc1C[S+]([O-])c1nc2ccccc2[nH]1", "note": "(centres undefined) [Lansoprazole]", "MBP+ mature oligodendrocyte number": "7.5 ± 4.5"}, {"smiles": "COCCCOc1ccnc(C[S+]([O-])c2nc3ccccc3[nH]2)c1C", "note": "(centres undefined) [Rabeprazole sodium]", "MBP+ mature oligodendrocyte number": 1.61}, {"smiles": "O=C(NCCCNc1nc(Nc2cccc(NC(=O)N3CCCC3)c2)ncc1I)c1cccs1", "MBP+ mature oligodendrocyte number": -6.61}, {"smiles": "NCCCCC(=O)O", "note": "[5-Aminovaleric acid hydrochloride]", "MBP+ mature oligodendrocyte number": -1.14}]}]}
